Bioassay records (PubChem)
The full list was thinned out, with hits kept by preference.
TDP-43 tox inh = inhibitors of TDP-43 toxicity in yeast; 45,000 compounds, 0.45% hits; yeast TDP-43 toxicity rescue, BacTiter-Glo growth, 24 h; Potency, µM (doses to about 46.1 µM), most hits filed as activators; AID 1347073; active = well fitted activation curve with a large enough effect; note: 0% is about no effect; nearly all actives have a fitted effect of over 55% in size
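TDP-43-expressing yeast, pregrown in raffinose, seeded at OD600 0.02 in galactose medium with compound for 24 hr at 30 deg C. Growth read by BacTiter-Glo luminescence, so rescue of toxicity appears as activation.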
Starred values were filed as active, the others as inactive; i = inactive. Potency is the fitted concentration of half-maximal effect.

SMILES	TDP-43 tox inh
COc1ccccc1/C=C/c1nc(C#N)c(N2CCCCCC2)o1	i
COc1ccc(S(=O)(=O)Nc2ccc(C)cn2)cc1	i
CCc1nnc(NC(=O)c2ccc(COc3ccccc3Cl)o2)s1	i
C=CCn1c(-c2cc(-c3ccc(C)cc3)nc3ccccc23)n[nH]c1=S	14µM*
O=C(NC(=S)NNC(=O)c1ccccc1O)c1cccnc1	i
COC(=O)c1c(NC(=O)/C=C/c2ccc(OC)c(OC)c2)sc2c1CCC2	i
COc1cccc(C(N)c2nc(-c3cc(F)cc(F)c3)cs2)c1 (centres undefined)	i
NC(=O)c1nc(-c2ccc(F)c(F)c2)nc2c1[nH]c(=O)n2-c1cccc(Cl)c1	i
COc1ccc(NC(=O)c2csnn2)cc1Cl	i
Cc1cc(Cl)ccc1NC(=O)C1CCN(c2nnc(-n3c(C)ccc3C)s2)CC1	i
CCc1cccc(-n2nnc(-c3nc(-c4ccc5c(c4)OCO5)no3)c2C)c1	i
Cc1ccc(C(=O)N(Cc2ccc(N(C)C)cc2)Cc2ccco2)cc1	i
O=C(CNCc1ccccn1)Nc1cc(C(F)(F)F)ccc1N1CCOCC1	i
COc1ccc(C2=NC3(CCCCCC3)N(CC(=O)Nc3ccc(C)c(C)c3)C2=O)cc1	i
Cc1ccc(C(=O)c2cc([N+](=O)[O-])ccc2N2CCOCC2)cc1C	22µM*
Cc1nc(N2CCN(C)CC2)c2c(C)c(C(=O)Nc3ccc(F)cc3)sc2n1	i
O=C(Nc1nnc(SCc2ccccc2)s1)c1cc2c(s1)CCCC2	i
O=C(CSc1ncn[nH]1)NCCc1ccc(Cl)cc1Cl	i
CCc1ccc(NC(=O)CN2C(=O)C(c3ccc(Cl)cc3)=NC23CCCCC3)cc1	i
O=C(CCCSc1ccc(Cl)cc1)Nc1ccccc1O	11µM*
Fc1ccc(-n2c(-c3ccco3)nc3nc4ccccc4nc32)cc1	i
Cc1ccc(-c2nn(C)c(=O)c3ccccc23)cc1S(=O)(=O)NCCCN(C)C	i
COc1cccc(CNC(=O)CCc2c(C)nc3c4c(C)cc(C)nc4nn3c2C)c1	i
COc1cc(/C=N/NC(=O)CN2CCOCC2)ccc1OCc1ccccc1	i
COC(=O)c1ccc(N2C(=O)CC(N3CCOCC3)C2=O)cc1 (centres undefined)	16µM*
SMILES	TDP-43 tox inh
Fc1ccc(-c2csc3ncnc(Cl)c23)cc1	14µM*
Nc1c(C(=O)Nc2ccc(Cl)c(C(F)(F)F)c2)sc2nc(-c3ccncc3)ccc12	i
O=C(CCCn1c(=O)c2sccc2n(Cc2ccc(F)cc2Cl)c1=O)NCc1ccc2c(c1)OCO2	i
N/C(=N\OC(=O)CCCOc1ccccc1)c1ccc([N+](=O)[O-])cc1	i
Cc1ccc(-c2nc(NC(=O)CSc3nc(C)nc4sc5c(c34)CCCC5)ns2)cc1	i
Cc1ccc(Cn2c(CN3CCC(C(=O)O)CC3)cc3ccccc32)cc1	i
Cc1ccc(C)c(C2C(=O)c3ccccc3C2=O)c1	i
CC(C)(C)C(=O)Cn1c(=O)n(CCCCCC(=O)NCc2ccccc2Cl)c(=O)c2sccc21	i
O=C(NCc1ccccc1)C1CCN(C(=O)c2cnn(-c3ccccc3)c2-n2cccc2)CC1	i
COCCNC(=O)C1(C)CCN(C(=O)C2(c3ccc(Cl)cc3)CCCC2)C1 (centres undefined)	i
COc1ccc(C(=O)Nc2cc3cc(Cl)ccc3oc2=O)cc1OC	i
CC(C)Oc1ccc(/C=N/NC(N)=S)cc1	13µM*
O=C(Nc1ccc(Cl)cn1)c1ccc(COc2ccccc2Br)o1	11µM*
Cc1ccc(Nc2c3c(nc4nncn24)CCC3)cc1	13µM*
CCCOc1cccc(C(=O)N(Cc2sccc2C)C2CCS(=O)(=O)C2)c1 (centres undefined)	i
CCN(C(=O)Cn1c(=O)oc2cc(S(=O)(=O)N3CCCCCC3)ccc21)c1cccc(C)c1	i
CN1CCN(c2oc(/C=C/c3ccc(F)cc3)nc2C#N)CC1	i
Cc1ccccc1NC(=O)N1CCc2cc(S(=O)(=O)N3CCC(C)CC3)ccc21	i
CC1Cc2ccccc2N1C(=O)COC(=O)c1c2c(nc3ccccc13)CCCCC2 (centres undefined)	14µM*
O=C(c1c[nH]c(C(=O)N2CCN(c3ccccc3F)CC2)c1)c1cccc(Cl)c1Cl	20µM*
CCCCOc1ccc(S(=O)(=O)NCc2csc(-c3ccc(OC)cc3)n2)cc1	i
CC(NC(=O)COC(=O)C12CC3CC(CC(Br)(C3)C1)C2)c1ccccc1 (centres undefined)	i
CCc1ccc(NC(=O)C2CCN(c3nnc(-n4c(C)ccc4C)s3)CC2)cc1	i
CN1CCN(c2ccc([N+](=O)[O-])cc2C(=O)c2ccccc2)CC1	i
Cn1nnnc1SCC(=O)Nc1cc(C(F)(F)F)ccc1N1CCOCC1	i
SMILES	TDP-43 tox inh
Cc1ccc(-c2csc(C(C)(O)c3cccc(F)c3)n2)cc1C (centres undefined)	i
COc1cccc(CNC(=O)Cc2csc3ccccc23)c1OC	i
COc1ccc(CNC(=O)CCSCc2ccccc2Cl)c(OC)c1	14µM*
CCN(CC)C(=O)c1ccc(COc2ccccc2Cl)o1	i
O=S(=O)(c1ccccc1C(F)(F)F)N1CCN(c2ncnc3sccc23)CC1	11µM*
O=C(Nc1cccc(-c2nc3ccccc3[nH]2)c1)c1c(F)cccc1F	i
Cc1ccc(SCCC(=O)N/N=C/c2ccccc2O)cc1	i
CCCN1C(=O)S/C(=C/c2ccc(N3CCOCC3)o2)C1=O	i
N/C(Cc1ccc([N+](=O)[O-])cc1)=N\OC(=O)c1ccc2ccccc2c1	8.9µM*
O=C(Nc1cccc(Cl)c1)c1ccc2c(c1)OCCO2	i
O=C(O)Cc1sc(Nc2ccc(Cl)cc2)nc1-c1cccs1	i
COc1cccc(NC(=O)Cn2c(=O)n(CC(=O)NCc3ccc(C)cc3)c(=O)c3sccc32)c1	i
COC(=O)c1cc2oc3ccccc3c2n1Cc1c(F)cccc1Cl	i
N/C(=N\OC(=O)Cc1ccccc1)c1ccc([N+](=O)[O-])cc1	11µM*
CCOC(=O)c1c(NC(C)=O)c2c3c(sc2n1Cc1ccc(Cl)cc1)CCCC3	i
CCOc1cccc(C(=O)NC(=S)Nc2cccc(C)c2)c1	20µM*
CCCS(=O)(=O)c1nc(S(=O)(=O)c2ccc(C)cc2)c(NCc2ccccc2Cl)s1	i
COc1ccccc1CNC(=O)Cc1ccc(OC)c(OC)c1	i
COc1ccc(NC(=O)CN2C(=O)C(c3ccc(C(C)(C)C)cc3)=NC2(C)C)cc1Cl	i
CN(C)c1ccc(-c2nc3ccccn3c2Nc2ccc3c(c2)OCCO3)cc1	i
COc1cc(/C=C2\C(=O)ON=C2c2ccccc2)cc(OC)c1OC	11µM*
O=C(CCCn1c(=O)c2cccn2c2ccccc21)Nc1cccc(Cl)c1	i
Cc1c(C(=O)N(Cc2ccc(N(C)C)cc2)Cc2ccco2)oc2cc(Br)ccc12	i
C=CCn1c(-c2ccccc2OC)n[nH]c1=S	i
CN(C(=O)CSc1nc2ccc(NC(=O)COc3ccc(F)cc3)cc2s1)c1ccccc1	i
CCCN(CCC)C(=O)Cn1c(=O)n(CCCCCC(=O)NCc2ccccc2Cl)c(=O)c2sccc21	i
COc1ccc(CCNC(=O)c2c[nH]n3c(=O)c(Cc4ccccc4Cl)c(C)nc23)cc1OC	i
CCOC(=O)NC(=S)Nc1cccc(NC(=S)NC(=O)OCC)c1	i
CC1CN(C(=O)C(Sc2ccccc2)c2ccccc2)CC(C)O1 (centres undefined)	i
Cc1cccc(NC(=O)Cn2c(=O)n(CCCCCC(=O)NCc3ccc4c(c3)OCO4)c(=O)c3sccc32)c1	i
